From PubChem BioAssay (NCATS)
Unmarked numbers belong to inactive results. Calls come from the whole dose curve; as a rule, active = well fitted curve in the direction sought with a large enough effect (not every such curve was filed as active); inconclusive = small, poorly fitted or top-dose-only effect, or effect the other way, or another doubt; inactive = no such curve, though single readings can be large or run the other way.

The compounds below were run against Pyruvate kinase PKM (Homo sapiens) (UniProt P14618) (assay: qHTS Assay for Activators of Human Muscle Pyruvate Kinase (AID 954;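 note: 0% = uninhibited enzyme and -100% = no enzyme or full thiadiazolimine inhibition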)). Details: purified human muscle pyruvate kinase, luciferase-coupled luminescence, 1 h; series mostly up to 57.5 µM; activity change, negative = inhibition: at the top concentration.
Sequence of Pyruvate kinase PKM (Homo sapiens) (P14618 whole entry, looked up): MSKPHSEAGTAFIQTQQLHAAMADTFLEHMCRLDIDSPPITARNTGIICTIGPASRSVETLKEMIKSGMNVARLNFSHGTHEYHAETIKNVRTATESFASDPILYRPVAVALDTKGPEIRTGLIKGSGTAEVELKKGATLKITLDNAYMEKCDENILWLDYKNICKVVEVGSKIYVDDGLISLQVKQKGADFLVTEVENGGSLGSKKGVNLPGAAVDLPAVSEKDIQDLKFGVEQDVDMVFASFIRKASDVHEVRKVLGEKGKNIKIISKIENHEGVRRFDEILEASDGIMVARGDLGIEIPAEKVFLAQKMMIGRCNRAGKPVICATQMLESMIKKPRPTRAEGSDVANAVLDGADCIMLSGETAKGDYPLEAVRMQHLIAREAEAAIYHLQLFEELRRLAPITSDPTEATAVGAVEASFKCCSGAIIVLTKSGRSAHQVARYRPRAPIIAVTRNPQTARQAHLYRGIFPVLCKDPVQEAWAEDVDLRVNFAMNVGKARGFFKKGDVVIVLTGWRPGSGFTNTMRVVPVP
How it was run: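 Luminescence from a luciferase ATP-detection/stop reagent reported PKM2 activity. Reactions contained 0.1 nM purified human enzyme, 0.5 mM PEP, 0.1 mM ADP and 7 mM MgCl2 at pH 7.2, run 1 h at RT.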
`CC1=C(CC(=O)O)c2cc(F)ccc2/C1=C\c1ccc(S(C)=O)cc1` (stereo not drawn) was tested, and the “activity change, negative = inhibition” value was -12.1%. `NC1CCN(c2cccc(Cl)n2)CC1` was tested, and the “activity change, negative = inhibition” value was -13.1%. In the case of `CNCCCC1c2ccccc2C=Cc2ccccc21`, the “activity change, negative = inhibition” value is reported as -11.4%.
